A selection: hits, their analogues and other compounds. The true share with any hit is near 2%.
LDHA block: blocks human lactate dehydrogenase A. P00338. purified LDHA, NADH/diaphorase-resazurin fluorescence; stronger effect = lower value. activity change, % (values are at about 110 or 230 µM). hit rate 0.15% among 480,000; in the data active = activity change below about -30%; inconclusive = mostly about -25% to -30%
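Enzyme activity of human lactate dehydrogenase 5 (2 nM; 0.06 mM NADH, 0.2 mM pyruvate, 5 min, RT) is measured via a resazurin/diaphorase fluorescence readout of residual NADH.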
aSyn rescue: inhibitors of alpha-synuclein toxicity in yeast; Yeast expressing alpha-synuclein, growth rescue, BacTiter-Glo, 24 h; Potency, µM (doses to about 46.1 µM), usual class: activators; hit rate 0.14% among 370,000; note: nearly all actives have a fitted effect of over 65% in size
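Galactose-induced alpha-syn yeast (OD600=0.02, raffinose-pregrown) + pinned cpd, 24 hr, 30 deg C; growth by BacTiter-Glo luminescence. Growth restoration scores as activation.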
FUS suppressor: FUS proteinopathy suppression in yeast | S. cerevisiae FUS-expressing, growth rescue, OD600, 24 h | Potency, µM (series often up to 76.6 µM), actives largely listed as activators | hit rate 0.24% among 390,000; note: nearly all actives have a fitted effect of over 55% in size
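Yeast FUS proteinopathy model; galactose-induced FUS (2%), starting OD 0.005. Cpds in dilution series, 24hr, 30C, 99% humidity. Abs 600 nm growth. Pos ctrl CP55940 (top 92uM final); neg ctrl DMSO.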
mIDH1 inhibitor: human IDH1 R132H inhibition; O75874; IDH1-R132H enzyme, NADPH consumption, diaphorase/resazurin fluorescence; Potency, µM (series often up to 76.6 µM), actives largely listed as inhibitors; hit rate 0.093% among 390,000; note: nearly all actives have a fitted effect of over 65% in size
Target sequence (O75874 whole entry R132H, stated change not applied): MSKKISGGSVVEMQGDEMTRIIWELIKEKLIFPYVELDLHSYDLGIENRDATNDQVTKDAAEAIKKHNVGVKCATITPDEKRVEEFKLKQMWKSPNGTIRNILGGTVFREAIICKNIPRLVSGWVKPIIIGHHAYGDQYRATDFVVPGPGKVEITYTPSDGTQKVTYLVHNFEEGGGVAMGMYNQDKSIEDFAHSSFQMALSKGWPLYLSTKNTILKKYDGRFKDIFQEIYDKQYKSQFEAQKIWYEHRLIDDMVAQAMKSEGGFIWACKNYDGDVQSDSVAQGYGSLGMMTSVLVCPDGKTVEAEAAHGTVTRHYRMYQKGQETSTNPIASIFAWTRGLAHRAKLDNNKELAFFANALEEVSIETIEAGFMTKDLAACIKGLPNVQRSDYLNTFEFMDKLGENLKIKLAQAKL
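IDH1-R132H (0.5 ug/mL) preincubated 30 min with compound, then NADPH (0.016 mM) and alpha-KG (2 mM) added; 80 min at RT, pH 7.5. Remaining NADPH coupled via diaphorase/resazurin to fluorescence (540/590 nm); concentration-response curves normalized to no-enzyme control.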
TDP43 rescue: rescues yeast growth from TDP-43 toxicity; hit rate 1.8% among 410,000; TDP-43 expressing yeast growth rescue, BacTiter-Glo, 24 h; Potency, µM (doses to about 46.1 µM), hits mostly activators; note: nearly all actives have a fitted effect of over 50% in size
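Luminescence from BacTiter-Glo reports growth of TDP-43-expressing yeast after 24 hr at 30 deg C with compound. Cells were raffinose-pregrown to mid-log, then seeded in galactose medium at OD600=0.02.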
Abeta yeast res: compounds reversing amyloid beta toxicity in yeast; yeast expressing A-beta42, growth rescue, OD600, 48 h; response scale: 0% DMSO, 100% iron-clioquinol control; Potency, µM (titrated, usually from 46.1 µM), hits mostly activators; hit rate 0.063% among 410,000; note: nearly all actives have a fitted effect of over 55% in size
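Yeast A-beta toxicity model in growth medium with pinned compounds, 48 h at 30 C; growth read as absorbance at 600 nm. Normalized to FeCl3/clioquinol equimolar mix (positive) and DMSO (negative).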
Of the large screens only hits and unclear results are named; the others gave an inactive call. Unless noted, calls come from the whole dose curve; as a rule, active = well fitted curve in the direction sought with a large enough effect; inconclusive = small, poorly fitted or top-dose-only effect, or another doubt; inactive = no such curve, though single readings can be large; an effect the other way counts as inactive or inconclusive.

O=C1/C(=C/c2cccnc2)CC/C1=C\c1cccnc1	none
COc1cccc([C@@H]2Nc3ccc(C(=O)O)cc3[C@@H]3C=CC[C@@H]32)c1OC	FUS suppressor inconclusive, TDP43 rescue 18µM (no result: aSyn rescue)
N#Cc1cccc(-c2csc(C(O)(c3ccccc3)C(F)(F)F)n2)c1 (stereo not given)	Abeta yeast res 12.6µM (no result: mIDH1 inhibitor)
CCSc1ccc([C@@H]2[C@@H]3C(=O)N(CC)C(=O)[C@@H]3[C@]3(C(=O)OC)CCCCN23)cc1	TDP43 rescue 25µM
Nc1cccnc1Sc1cccc(Cl)c1	TDP43 rescue 18µM
COc1ccc(Oc2cnn(-c3ccccc3)c(=O)c2Br)cc1	TDP43 rescue 13µM
C/C(=N/NC(N)=S)C1=CC(C)(C)CCC1	none (no result: aSyn rescue, FUS suppressor, mIDH1 inhibitor, TDP43 rescue, Abeta yeast res)
COc1cc(C=O)cc(Br)c1OC(=O)c1ccc(C)cc1	none (no result: aSyn rescue, FUS suppressor, mIDH1 inhibitor, TDP43 rescue, Abeta yeast res)
C=CCn1c(NC(=O)c2ccccc2)nc2ccccc21	TDP43 rescue 18µM
O=c1[nH]cnc2c1cnn2Cc1ccccc1Cl	none
COc1ccc(/C=N/NC(=O)c2cccnc2)cc1CSc1nc2ccccc2s1	TDP43 rescue 13µM (no result: FUS suppressor)
COc1ccc(-c2nnc(SC(C)C(=O)Nc3cccc(Cl)c3)o2)cc1 (stereo not given)	TDP43 rescue 13µM
O=C(O)c1cc(-c2ccccc2)nc2ccc(F)cc12	none (no result: aSyn rescue, FUS suppressor, mIDH1 inhibitor, TDP43 rescue, Abeta yeast res)
O=C(c1ccco1)N1CCN(C(=O)c2ccc(-c3ccccc3Cl)o2)CC1	TDP43 rescue 14µM
CCc1cccc(Nc2c3c(nc4ncnn24)CCC3)c1	TDP43 rescue 17.8µM
O=[N+]([O-])c1ccc(NC(=S)N2CCc3ccccc32)cc1	TDP43 rescue inconclusive, Abeta yeast res inconclusive
CSc1ccc(CNC(=O)C2CCN(c3nnc(-n4cccc4CNc4ccc(C)cc4)s3)CC2)cc1	FUS suppressor 35µM (no result: aSyn rescue, mIDH1 inhibitor)
O=C(OCCOc1ccccc1Cl)c1cc(=O)c2ccccc2o1	none (no result: aSyn rescue, FUS suppressor, mIDH1 inhibitor, TDP43 rescue, Abeta yeast res)
COc1cccc(-c2cc3nc(-c4ccco4)cc(N4CCN(C(C)=O)CC4)n3n2)c1	none (no result: LDHA block, aSyn rescue, mIDH1 inhibitor, TDP43 rescue, Abeta yeast res)
COc1cccc(-c2cc(N3CCN(C(=O)c4ccoc4)CC3)n3nc(-c4cccc(Cl)c4)cc3n2)c1	TDP43 rescue 3.5µM
O=C(CSc1ccc(F)cc1)NCCSc1ccccc1	TDP43 rescue 13µM
OC(c1ccc(F)c(F)c1)c1nc(-c2cccc(F)c2)cs1 (stereo not given)	TDP43 rescue 22.4µM (no result: mIDH1 inhibitor)
CC(NC(=S)NCCc1ccccc1)c1ccc(C(C)(C)C)cc1 (stereo not given)	none (no result: aSyn rescue, FUS suppressor, mIDH1 inhibitor, TDP43 rescue, Abeta yeast res)
O=c1onc(-c2ccc(Cl)cc2)n1Cc1ccc(F)cc1	TDP43 rescue 18µM (no result: FUS suppressor)
CCOc1ccccc1NC(=O)c1ccc2ccccc2c1	TDP43 rescue 6.3µM
COc1cc(/C=C(/C#N)C(=O)c2ccccc2C)cc(Cl)c1O	none (no result: aSyn rescue, FUS suppressor, mIDH1 inhibitor, TDP43 rescue, Abeta yeast res)
COc1cccc(C(C)(O)c2nc(-c3ccc(C)c(C)c3)cs2)c1 (stereo not given)	TDP43 rescue 14.1µM (no result: mIDH1 inhibitor)
COc1ccc(/C=C/c2ccc3cc(C)ccc3n2)cc1O	none (no result: aSyn rescue, FUS suppressor, mIDH1 inhibitor, TDP43 rescue, Abeta yeast res)
COc1ccccc1CN(Cc1cc2cc(C)ccc2[nH]c1=O)Cc1nnnn1Cc1ccco1	FUS suppressor 16µM
